# Source: paper PMC7826789 (International Journal of Molecular Sciences, 2021)
# Assays:
# Conditions in all cases: Compound Concentration (nM):1000
# PRKG1 = test system: PRKG1
# PRKG2 = test system: PRKG2
# PRKR = test system: T1, PRKR
# T1 construct: gene EIF2AK2
# PRKX = test system: PRKX
# PRP4 = test system: T2, PRP4
# T2 construct: gene PRPF4B
# PYK2 = test system: T3, PYK2
# T3 construct: gene PTK2B
# QSK = test system: T4, QSK
# T4 construct: gene KIAA0999
# RAF1 = test system: RAF1
# RET(M918T) = test system: RET(M918T)
# RET(V804L) = test system: RET(V804L)
# 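Note: KINOMEscan scanMAX binding as percent activity remaining versus control; lower means stronger binding.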
SMILES,Percent Control (PRKG1),Percent Control (PRKG2),Percent Control (PRKR),Percent Control (PRKX),Percent Control (PRP4),Percent Control (PYK2),Percent Control (QSK),Percent Control (RAF1),Percent Control (RET(M918T)),Percent Control (RET(V804L))
NS(=O)(=O)c1ccc(Nc2ncc(-c3ccccc3)o2)cc1 [GW572399X],96%,100%,55%,100%,100%,100%,100%,100%,100%,100%
O=C(Nc1n[nH]c2nc(-c3ccc(O)cc3)c(Br)cc12)C1CC1 [SB-725317],100%,97%,59%,100%,100%,100%,100%,46%,100%,100%
Cl.O=C(Nc1ccc(Oc2ccc3[nH]c(NC(=O)c4ccccc4)nc3c2)cc1)Nc1cc(C(F)(F)F)ccc1F [GW709042A],91%,88%,85%,100%,100%,100%,100%,27%,2.5%,3.6%
Cl.O=S1CCN(Cc2ccc(-c3ccc4ncnc(Nc5ccc(OCc6ccccc6)c(F)c5)c4c3)o2)CC1 [GW576924A],100%,100%,86%,100%,100%,100%,100%,100%,100%,100%
Nc1ncnc2occ(-c3ccc(NC(=O)Nc4cc(C(F)(F)F)ccc4F)cc3)c12 [GW770249X],71%,100%,72%,100%,100%,90%,100%,38%,0.8%,0.6%
NS(=O)(=O)c1ccc(N/N=C2\C(=O)Nc3ccc(C(=O)NCc4ccncc4)cc32)cc1 [GW300657X],100%,94%,65%,94%,81%,58%,100%,100%,80%,74%
CCS(=O)(=O)c1ccc(OC)c(Nc2ncc(-c3cccc(F)c3)o2)c1 [GW621970X],100%,100%,76%,100%,100%,100%,99%,100%,52%,84%
CN(C)c1cc2c(Nc3ccc4c(cnn4Cc4ccccc4)c3)ncnc2cn1 [GW282974X],100%,93%,76%,80%,100%,83%,95%,100%,82%,93%
COc1cc(/C=N/Nc2ncnc3[nH]ncc23)ccc1O [GW578748X],100%,22%,41%,100%,100%,100%,90%,100%,4.6%,76%
CC(C)COC(=O)c1ccc2c(c1)/C(=C/Nc1ccc(S(N)(=O)=O)cc1)C(=O)N2 [GW416981X],100%,54%,65%,100%,96%,100%,95%,100%,83%,43%
COc1ccc2[nH]c3c4[nH]c5ccc(OC)cc5c4c4c(c3c2c1)C(=O)NC4=O [GW296115X],74%,0.9%,100%,23%,97%,68%,56%,100%,21%,4.2%
